# This is one part of a sample in which hits are shown more often than they occur.
# nsP2pro primary – CHIKV nsP2 protease inhibition, primary qHTS; Q8JUX6; FRET peptide cleavage, nsP2pro, fluorescence 1 h; Potency, µM (titrated, usually from 24.9 µM), usual class: inhibitors; 1.1% of 31,000 active; AID 1964107; note: nearly all actives have a fitted effect of over 60% in size
#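 Purified recombinant nsP2pro (150 nM final) in 10 mM Tris-HCl pH 8.0 with 0.01% Tween 20 was preincubated 15 min at room temperature with compound (7 concentrations, up to 25 uM). FRET peptide 2 substrate (2.5 uM final) was then added; fluorescence was read after 1 h.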
# nsP2 cell sec – secondary cell-based test for CHIKV nsP2 protease inhibitors; shares compounds with nsP2pro primary; cell-based CHIKV nsP2 protease reporter assay; Potency, µM (doses to about 51.1 µM), actives largely listed as inhibitors; 10% of 450 active; note: nearly all actives have a fitted effect of over 70% in size
# NSP2 full ctr – inhibits full-length CHIKV NSP2 enzyme; Full-length CHIKV NSP2 protease enzymatic counterscreen; AID 1964101; shares compounds with nsP2pro primary; 39% of 410 active; Potency, µM (highest dose often 50.7 µM), hits mostly inhibitors; note: nearly all actives have a fitted effect of over 65% in size
# Furin counterscr – inhibits human furin in a CHIKV nsP2 protease selectivity counterscreen. shares compounds with nsP2pro primary. Recombinant human furin enzymatic counterscreen, fluorogenic substrate. Potency, µM (titrated, usually from 50.6 µM), actives largely listed as inhibitors. 6% of 410 active
# Target sequence (P09958 whole entry, looked up): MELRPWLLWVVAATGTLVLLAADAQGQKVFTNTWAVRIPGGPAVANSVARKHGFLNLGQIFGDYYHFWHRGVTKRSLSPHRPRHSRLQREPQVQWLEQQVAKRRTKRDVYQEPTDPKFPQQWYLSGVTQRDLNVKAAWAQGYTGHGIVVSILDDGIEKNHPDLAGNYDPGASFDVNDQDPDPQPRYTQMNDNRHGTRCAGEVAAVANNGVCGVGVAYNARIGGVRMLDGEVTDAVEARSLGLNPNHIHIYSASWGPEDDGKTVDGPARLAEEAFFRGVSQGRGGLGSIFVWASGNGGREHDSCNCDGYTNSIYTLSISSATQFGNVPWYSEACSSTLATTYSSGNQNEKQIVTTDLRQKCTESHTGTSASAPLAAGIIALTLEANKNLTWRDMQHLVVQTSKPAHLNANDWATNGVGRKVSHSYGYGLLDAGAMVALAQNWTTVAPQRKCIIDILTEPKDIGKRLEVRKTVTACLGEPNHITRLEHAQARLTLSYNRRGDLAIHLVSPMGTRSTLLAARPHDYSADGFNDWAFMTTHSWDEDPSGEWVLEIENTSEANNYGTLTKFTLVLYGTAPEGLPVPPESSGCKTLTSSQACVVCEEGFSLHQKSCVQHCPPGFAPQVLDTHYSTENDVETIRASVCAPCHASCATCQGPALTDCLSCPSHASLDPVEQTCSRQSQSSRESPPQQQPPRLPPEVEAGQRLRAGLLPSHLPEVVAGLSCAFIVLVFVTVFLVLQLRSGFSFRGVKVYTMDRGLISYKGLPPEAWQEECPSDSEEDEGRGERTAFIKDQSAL
# nsP2 NS23 pep – blocks CHIKV nsP2 protease cleavage of endogenous NS2/3 peptide. shares compounds with nsP2pro primary. Purified CHIKV nsP2 protease, endogenous NS2/3 peptide cleavage. Potency, µM (highest dose often 51 µM), usual class: inhibitors. 34% of 410 active. AID 1964103; note: nearly all actives have a fitted effect of over 55% in size
# Papain counter – papain protease inhibition, counterscreen for nsP2pro inhibitors; shares compounds with nsP2pro primary; purified papain protease activity, enzymatic inhibition; Potency, µM (highest dose often 51 µM), most hits filed as inhibitors; 5% of 410 active
# nsP2pro conf qHTS – confirmation of CHIKV nsP2 protease inhibitors; 43% of 410 active; shares compounds with nsP2pro primary; Potency, µM (doses to about 25.5 µM), most hits filed as inhibitors; CHIKV nsP2 protease enzymatic activity, qHTS; note: nearly all actives have a fitted effect of over 75% in size
# HCV NS3 counter – inhibits HCV NS3/4A protease in an nsP2pro selectivity counterscreen; shares compounds with nsP2pro primary; HCV NS3/4A protease biochemical counterscreen; Potency, µM (series often up to 50.9 µM), usual class: inhibitors; 20% of 410 active; AID 1964106; note: nearly all actives have a fitted effect of over 55% in size
# A number is an active result; i = inactive; ? = inconclusive; ! = not confirmed by another sample; [ ] = another dose, or the depositor's remark. Calls come from the whole dose curve.
SMILES,nsP2pro primary,others
CN[C@@H]1[C@H](O)[C@H](O[C@@H]2[C@H](O)[C@@H](O[C@H]3O[C@H]([C@@H](C)NC)CC[C@H]3N)[C@@H](N)C[C@H]2N)OC[C@]1(C)O,i[5.1 µM],
COCCNC(=O)c1ccc2oc(-c3ccncc3Cl)nc2c1,i,
CCCCCCCC(=O)O,i,
COc1cc(CC(=O)O)ccc1O,i,
C1=C(c2cnc[nH]2)c2ccsc2CC1,?,nsP2 cell sec=i;NSP2 full ctr=i;Furin counterscr=?;nsP2 NS23 pep=i;Papain counter=i;nsP2pro conf qHTS=i;HCV NS3 counter=i
N#CC1=C2SCN(C3CCCCC3)CN2C(=O)CC1c1ccc(Cl)cc1 (stereo unspecified),i,
COc1c(O)cc2c(c1O)[C@H]1O[C@@H](CO)[C@H](O)[C@@H](O)[C@@H]1OC2=O,i,
CN(C)c1cccc(-c2nc(N3CCC(C(N)=O)CC3)ncc2F)c1,i,
COC(=O)[C@]12CCC(C)(C)C[C@H]1[C@H]1C(=O)C=C3[C@@]4(C)C=C(C#N)C(=O)C(C)(C)[C@@H]4CC[C@@]3(C)[C@]1(C)CC2,?,nsP2 cell sec=?;NSP2 full ctr=?;Furin counterscr=i;nsP2 NS23 pep=?;Papain counter=?;nsP2pro conf qHTS=?;HCV NS3 counter=i
Cc1ccc(S(=O)(=O)Nc2cnccc2C(=O)Nc2nc(-c3ccccc3)cs2)cc1,i,
Cc1cccc(-c2cc(-c3ccccc3)nc(SCC(=O)Nc3ccccc3)c2C#N)c1,i,
CCCCN(Cc1ccc(C(=O)NO)cc1)C(=O)Nc1ccccc1,i,
N#Cc1ccc(-c2ccc(CNc3ccc(N4CCCCC4)cc3)o2)cc1,3.5µM,nsP2 cell sec=?;NSP2 full ctr=i;Furin counterscr=i;nsP2 NS23 pep=?;Papain counter=i;nsP2pro conf qHTS=?;HCV NS3 counter=1.8µM
OCCc1ccc(O[C@@H]2O[C@H](CO)[C@@H](O)[C@H](O)[C@H]2O)cc1,i,
CN(C)c1ccc(CNc2nc(-c3ccco3)nn2C(=O)c2cccc([N+](=O)[O-])c2)cc1,i,
NC(=O)c1ccc[n+]([C@@H]2O[C@H](COP(=O)([O-])O)[C@@H](O)[C@H]2O)c1,i,
COc1ccc(C(=O)NC[C@@H]2CC[C@H]3C[C@@H]2C3(C)C)cc1,i,
CCN(CCCOc1ccc2c(Nc3cc(CC(=O)Nc4cccc(F)c4)[nH]n3)ncnc2c1)CCOP(=O)(O)O,i,
O=C1Nc2ccccc2/C1=C\c1cc(F)c(O)c(F)c1,i,
O=C(O)c1cccc(-c2noc(-c3ccccc3Cl)n2)c1,i,
O=C(O)c1ccc(Cc2c(-c3cccc(-c4ccccc4)c3)[nH]n(-c3nc(C(=O)O)cs3)c2=O)cc1,i,
COC(=O)N[C@H](C(=O)N1CC2(CC2)C[C@H]1c1ncc(-c2ccc3c(c2)C(F)(F)c2cc(-c4ccc5nc([C@@H]6[C@H]7CC[C@H](C7)N6C(=O)[C@@H](NC(=O)OC)C(C)C)[nH]c5c4)ccc2-3)[nH]1)C(C)C,i,
Cc1cn(-c2cc(F)cc(NC(=O)c3ccc(C)c(Nc4nccc(-c5cccnc5)n4)c3)c2)cn1,i,
CCOC(=O)c1cn(C2CN(S(=O)(=O)Cc3ccccc3)C2)nn1,i,
Cc1ccc(S(=O)(=O)NCCC(=O)Nc2nc(-c3ccccc3)cs2)cc1,i,
SMILES,nsP2pro primary,others
CSc1ccccc1-c1ncc(C)c(NCc2ccc(-c3cccnc3)cc2)n1,i,
C=C1C(=O)O[C@@H]2/C=C(\CO)CC/C=C(\CO)[C@H](OC(C)=O)C(OC(=O)C(C)CC)C12 (stereo partly specified),i,
O=C1Nc2ccccc2/C1=C\c1ccc(O)c(Cl)c1,i,
CCOc1cc(C(CS(C)(=O)=O)N2C(=O)c3cccc(NC(C)=O)c3C2=O)ccc1OC (stereo unspecified),i,
C=CCNc1nnc(-c2cccc3ccccc23)o1,?,nsP2 cell sec=i;NSP2 full ctr=23µM;Furin counterscr=?;nsP2 NS23 pep=?;Papain counter=i;nsP2pro conf qHTS=7.1µM;HCV NS3 counter=?
Cc1nc(N(C)C(=O)Cc2ccc(-c3ccccn3)cc2)sc1S(N)(=O)=O,i,
C[C@@H]1C[C@@H](O)[C@@]23CO[C@]2(CO)CCC[C@@H]3[C@@]12C[C@@H](c1ccoc1)OC2=O,?,nsP2 cell sec=i;NSP2 full ctr=i;Furin counterscr=i;nsP2 NS23 pep=i;Papain counter=i;nsP2pro conf qHTS=i;HCV NS3 counter=i
O=C(Nc1cccc(F)c1)c1cc(-c2ccc[nH]2)n[nH]1,i,
O=C(NC1CCCc2c1cnn2-c1ccc(F)cc1F)c1ccncc1 (stereo unspecified),i,
N#CC1=C2SCN(C3CCCCC3)CN2C(=O)CC1c1ccc(F)cc1 (stereo unspecified),?,nsP2 cell sec=?;NSP2 full ctr=i;Furin counterscr=i;nsP2 NS23 pep=1.8µM;Papain counter=i;nsP2pro conf qHTS=13µM;HCV NS3 counter=i
COc1cccc(NC(=S)N2CCN(c3ncc(C(F)(F)F)cc3Cl)CC2)n1,i,
CCNC(=O)Nc1ccc(OCC(=O)N2CCN(c3ccccn3)CC2)nc1,i,
Cc1cc(C)nc(NC(=S)N2CCN(C3=Nc4ccccc4Oc4ccccc43)CC2)c1,i,
CCOc1ccccc1NC(=O)Nc1cccc(-c2ccc(N3CCCC3)nn2)c1,i,
Cc1cnc(C(=O)NC2C[C@H]3CC[C@@H](C2)N3C(=O)c2ccccc2C)cn1 (stereo partly specified),i,
O=C(O)c1cccc(-c2noc(-c3ccc(F)cc3)n2)c1,i,
O=C(NC1CCCc2c1cnn2-c1ccc(F)cc1F)c1ccccn1 (stereo unspecified),7.9µM!,nsP2 cell sec=i;NSP2 full ctr=i;Furin counterscr=i;nsP2 NS23 pep=i;Papain counter=i;nsP2pro conf qHTS=i;HCV NS3 counter=i
CN(Cc1ccc(OC(F)(F)F)cc1)Cc1cccc(C(F)(F)F)c1,i,
Cc1ccc(OCCn2c(CCNC(=O)c3cc(N)ccc3N)nc3ccccc32)cc1,i,
CS(=O)(=O)c1ccc(CN2CCC(C(O)c3ccccn3)CC2)cc1 (stereo unspecified),11.2µM,
CCn1c(=O)c(-c2cc(NC(=O)Nc3ccccc3)c(F)cc2Br)cc2cnc(NC)cc21,i,
CN(CCCNC(=O)C1(CCO)CC12CCOCC2)C1CCCCC1 (stereo unspecified),i,
CNc1nc(C#N)c(-c2cccc3ccccc23)o1,i,
OC(CN1CCN(c2cccc(Cl)c2)CC1)C(c1ccccc1)c1ccccc1 (stereo unspecified),i,
CCOC(=O)c1cnn(-c2ccccc2)c1NC(=O)c1cc2nc(-c3ccco3)cc(C(F)(F)Cl)n2n1,11.1µM,
Cc1ccc(NCCN(C)CCNc2ccnc3cc(Cl)ccc23)c2c(=O)c3ccccc3sc12,i,

# Screens (PubChem BioAssay)
